Data taken from paper PMC8384837, “Expanding the binding specificity for RNA recognition by a PUF domain”.

Columns and labels:
Test in all cases: yeast three-hybrid, YBZ-1, SC-Leu-His + 0.5 mM 3-AT, 4 days
Details in all cases: tags: N-Gal4 AD-HA kept; label: inside an RPR1-promoter hybrid RNA with tandem MS2 sites; ssRNA
[1] = target: PUM1 PUF domain R5-DRL (Homo sapiens, UniProt Q14671 828-1176, C1007D;Q1011L)
Procedure, shortened: (§1)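 The interaction score is the log change in how often each variant appears, from input to selection. Frequencies came from PCR-amplified, Illumina-sequenced repeat regions of Pumilio-1 PUF domain libraries grown in strain YBZ-1 (LexA–MS2 coat fusion, HIS3 reporter) alongside matching RNA elements. Input plates were SC-Leu and selection plates were SC-Leu-His + 0.5 mM 3-AT, each for four days, and the log2 calculation used a pseudocount of 1 where a variant was absent.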

[2] = target: PUM1 PUF domain R5-SKQ (Homo sapiens, UniProt Q14671 828-1176, C1007S;R1008K)
Procedure, shortened: as §1

[3] = target: PUM1 PUF domain R5-ERG (Homo sapiens, UniProt Q14671 828-1176, C1007E;Q1011G)
Procedure, shortened: as §1

[4] = target: PUM1 PUF domain R1-RLE (Homo sapiens, UniProt Q14671 828-1176, S863R;R864L;Q867E)
Procedure, shortened: as §1

[5] = target: PUM1 PUF domain R3-YWT (Homo sapiens, UniProt Q14671 828-1176, C935Y;R936W;Q939T)
Procedure, shortened: as §1

[6] = target: PUM1 PUF domain R5-KYK (Homo sapiens, UniProt Q14671 828-1176, C1007K;R1008Y;Q1011K)
Procedure, shortened: as §1

[7] = target: PUM1 PUF domain R8-HYC (Homo sapiens, UniProt Q14671 828-1176, N1122H;Q1126C)
Procedure, shortened: as §1

[8] = target: PUM1 PUF domain R5-GPR (Homo sapiens, UniProt Q14671 828-1176, C1007G;R1008P;Q1011R)
Procedure, shortened: as §1

[9] = target: PUM1 PUF domain R7-KPM (Homo sapiens, UniProt Q14671 828-1176, S1079K;N1080P;E1083M)
Procedure, shortened: as §1

[10] = target: PUM1 PUF domain R5-KSQ (Homo sapiens, UniProt Q14671 828-1176, C1007K;R1008S)
Procedure, shortened: as §1

Chain of PUM1 PUF domain R5-ERG (Q14671 828-1176 C1007E/Q1011G): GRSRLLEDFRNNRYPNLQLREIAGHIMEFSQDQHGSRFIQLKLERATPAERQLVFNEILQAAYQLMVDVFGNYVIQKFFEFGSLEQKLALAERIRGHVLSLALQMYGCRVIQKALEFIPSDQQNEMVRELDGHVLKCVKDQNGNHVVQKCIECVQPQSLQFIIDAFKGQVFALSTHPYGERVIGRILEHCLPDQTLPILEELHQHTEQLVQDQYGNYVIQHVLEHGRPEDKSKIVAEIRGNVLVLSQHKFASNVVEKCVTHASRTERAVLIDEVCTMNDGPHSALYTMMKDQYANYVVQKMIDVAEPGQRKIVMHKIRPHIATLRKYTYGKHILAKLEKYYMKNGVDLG
Chain of PUM1 PUF domain R5-GPR (Q14671 828-1176 C1007G/R1008P/Q1011R): as the sequence (Q14671 828-1176 C1007E/Q1011G) above, with E180G, R181P, G184R counted along it
Chain of PUM1 PUF domain R1-RLE (Q14671 828-1176 S863R/R864L/Q867E): as the sequence (Q14671 828-1176 C1007E/Q1011G) above, with S36R, R37L, Q40E, E180C, G184Q counted along it
Chain of PUM1 PUF domain R5-DRL (Q14671 828-1176 C1007D/Q1011L): as the sequence (Q14671 828-1176 C1007E/Q1011G) above, with E180D, G184L counted along it
Chain of PUM1 PUF domain R5-SKQ (Q14671 828-1176 C1007S/R1008K): as the sequence (Q14671 828-1176 C1007E/Q1011G) above, with E180S, R181K, G184Q counted along it
Chain of PUM1 PUF domain R8-HYC (Q14671 828-1176 N1122H/Q1126C): as the sequence (Q14671 828-1176 C1007E/Q1011G) above, with E180C, G184Q, N295H, Q299C counted along it
Chain of PUM1 PUF domain R5-KYK (Q14671 828-1176 C1007K/R1008Y/Q1011K): as the sequence (Q14671 828-1176 C1007E/Q1011G) above, with E180K, R181Y, G184K counted along it
Chain of PUM1 PUF domain R7-KPM (Q14671 828-1176 S1079K/N1080P/E1083M): as the sequence (Q14671 828-1176 C1007E/Q1011G) above, with E180C, G184Q, S252K, N253P, E256M counted along it
Chain of PUM1 PUF domain R3-YWT (Q14671 828-1176 C935Y/R936W/Q939T): as the sequence (Q14671 828-1176 C1007E/Q1011G) above, with C108Y, R109W, Q112T, E180C, G184Q counted along it
Chain of PUM1 PUF domain R5-KSQ (Q14671 828-1176 C1007K/R1008S): as the sequence (Q14671 828-1176 C1007E/Q1011G) above, with E180K, R181S, G184Q counted along it

“GGCUAGAACUAGUGGAUCCCCCGGCGCCCGGCGGCUCGAGCCCGGGUAAGUGUGAAUAGUCUGCAUGCCGCCGGGCGCCAUGCCUGCAGGUCGACUCUAGAAAACAUG” was tested, and the binding signal [1] was 1.6 log2 enrichment (interaction score), the binding signal [2] was 2.39 log2 enrichment (interaction score) and the binding signal [3] was 1.54 log2 enrichment (interaction score).
In the case of “GGCUAGAACUAGUGGAUCCCCCGGCGCCCGGCGGCUCGAGCCCGGGUAAGUGUAAAUUGUCUGCAUGCCGCCGGGCGCCAUGCCUGCAGGUCGACUCUAGAAAACAUG”, the binding signal [4] is reported as 2.88 log2 enrichment (interaction score).
In the case of “GGCUAGAACUAGUGGAUCCCCCGGCGCCCGGCGGCUCGAGCCCGGGUAAGUGUAAUUAGUCUGCAUGCCGCCGGGCGCCAUGCCUGCAGGUCGACUCUAGAAAACAUG”, the binding signal [5] is reported as 2.71 log2 enrichment (interaction score).
“GGCUAGAACUAGUGGAUCCCCCGGCGCCCGGCGGCUCGAGCCCGGGUAAGUGUAAAUAGUCUGCAUGCCGCCGGGCGCCAUGCCUGCAGGUCGACUCUAGAAAACAUG” was tested, and the binding signal [1] was 2.34 log2 enrichment (interaction score), the binding signal [6] was 2.74 log2 enrichment (interaction score) and the binding signal [7] was 3.69 log2 enrichment (interaction score). For the same sequence, the binding signal [3] was 3.47 log2 enrichment (interaction score).
For “GGCUAGAACUAGUGGAUCCCCCGGCGCCCGGCGGCUCGAGCCCGGGUAAGUGUAAAUCGUCUGCAUGCCGCCGGGCGCCAUGCCUGCAGGUCGACUCUAGAAAACAUG”, the binding signal [4] was 2.67 log2 enrichment (interaction score).
“GGCUAGAACUAGUGGAUCCCCCGGCGCCCGGCGGCUCGAGCCCGGGUAAGUGUUAAUAGUCUGCAUGCCGCCGGGCGCCAUGCCUGCAGGUCGACUCUAGAAAACAUG” was tested, and the binding signal [8] was 2.39 log2 enrichment (interaction score).
“GGCUAGAACUAGUGGAUCCCCCGGCGCCCGGCGGCUCGAGCCCGGGUAAGUCUAAAUAGUCUGCAUGCCGCCGGGCGCCAUGCCUGCAGGUCGACUCUAGAAAACAUG” was tested, and the binding signal [9] was 3.19 log2 enrichment (interaction score).
For “GGCUAGAACUAGUGGAUCCCCCGGCGCCCGGCGGCUCGAGCCCGGGUAAGUGUCAAUAGUCUGCAUGCCGCCGGGCGCCAUGCCUGCAGGUCGACUCUAGAAAACAUG”, the binding signal [8] was 4.4 log2 enrichment (interaction score), the binding signal [3] was 2.14 log2 enrichment (interaction score) and the binding signal [10] was 5.03 log2 enrichment (interaction score).
